# “And” between values parts separate entries of the source, which are not always exact repeats. Identical values can stand only once. A number with no mark means an inactive call. Results filed as inconclusive are left out. A call without a number means that no potency is given here. The source made the active and inactive calls. Calls come from the whole dose curve; as a rule, active = well fitted curve in the direction sought with a large enough effect; inconclusive = small, poorly fitted or top-dose-only effect, or another doubt; inactive = no such curve, though single readings can be large; an effect the other way counts as inactive or inconclusive. *1 amine or outer side, *2 acyl side, *3 side chain or, on linkers, in order; H or OH if unused. Where a SMILES comes first, the peptide text is derived from it. Bridges are numbered along the chain shown (N, C = ends). X6 = O=C(CCC[*:2])[*:1]
# Key:
# [1] = biological target: Glutathione peroxidase 1 (Homo sapiens) (UniProt P07203); assay: Primary qHTS Assay for Inhibitors of Recombinant Selenoprotein Glutathione Peroxidase 1 (GPX1) (AID 1845191); note: nearly all actives have a fitted effect of over 65% in size; note: potency is the fitted concentration of half-maximal effect
# Summary of the method: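 GPX1 10 nM, GR 100 nM, GSH 1 mM, NADPH 0.5 mM, CHP 0.5 mM (final). 30-min cpd preincubation, RT. Ex340/Em450 read t=0, t=15 min.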
# [2] = biological target: Phospholipid hydroperoxide glutathione peroxidase GPX4 (Homo sapiens) (UniProt P36969); assay: Primary qHTS Assay for Inhibitors of Recombinant Selenoprotein Glutathione Peroxidase 4 (GPX4) (AID 1845192); note: nearly all actives have a fitted effect of over 65% in size; note: potency is the fitted concentration of half-maximal effect
# Summary of the method: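 qHTS, GR-coupled: GPX4 200 nM + cpd 30 min RT → GSH 1 mM, NADPH 0.5 mM, GR 100 nM → CHP 0.5 mM start; fluor 340/450 at t0 and t15 min; no-enzyme wells as control.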
# [3] = biological target: Luciferin 4-monooxygenase (Photinus pyralis) (UniProt P08659); assay: Primary firefly luciferase (FLuc) qHTS assay for identification of artifact compounds. (AID 1845220); note: nearly all actives have a fitted effect of over 60% in size
# Summary of the method: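 qHTS, 15 min compound preincubation with substrate (10 uM luciferin, 10 uM ATP) at RT, then 10 nM FLuc; 5 min; luminescence; % inhibition vs no-enzyme/DMSO controls, 4-parameter Hill fit.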
# [4] = Primary fluorescence-based thiol-reactive (MSTI) qHTS assay for identification of artifact compounds. (AID 1845221); note: nearly all actives have a fitted effect of over 65% in size; note: potency is the fitted concentration of half-maximal effect;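 for activity change, negative = thiol reactive: series mostly up to about 54 µM; thiol-reactive compounds lower the probe fluorescence signal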
# Summary of the method: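 One-hour, room-temperature, dark incubation of compound with 4 uM MSTI in PBS (pH 7.4, 2% DMSO) precedes a fluorescence read at 525 nm excitation, 598 nm emission; Hill-equation fitting yields concentration-response values.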
# [5] = system: Nanoluciferase (engineered Oplophorus gracilirostris luciferase); assay: Primary Nanoluciferase (NLuc) qHTS assay for identification of artifact compounds. (AID 1845222); note: series mostly up to about 54 µM
# Summary of the method: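 Luminescence read-out of secreted NLuc in S16 cell conditioned medium (1:55); compounds tested with 15 min RT preincubation, then Nano-Glo substrate 1:100, 5 min. % inhibition vs no-enzyme and DMSO controls, 4-parameter Hill fit.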
# Sequence of Phospholipid hydroperoxide glutathione peroxidase GPX4 (Homo sapiens) (P36969 whole entry, looked up): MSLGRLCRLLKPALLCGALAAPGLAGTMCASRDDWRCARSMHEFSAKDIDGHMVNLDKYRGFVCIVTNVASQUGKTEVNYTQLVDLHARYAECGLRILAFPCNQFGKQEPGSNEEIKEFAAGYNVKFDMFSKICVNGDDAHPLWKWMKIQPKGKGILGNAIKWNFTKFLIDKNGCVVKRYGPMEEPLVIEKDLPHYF
# Sequence of Glutathione peroxidase 1 (Homo sapiens) (P07203 whole entry, looked up): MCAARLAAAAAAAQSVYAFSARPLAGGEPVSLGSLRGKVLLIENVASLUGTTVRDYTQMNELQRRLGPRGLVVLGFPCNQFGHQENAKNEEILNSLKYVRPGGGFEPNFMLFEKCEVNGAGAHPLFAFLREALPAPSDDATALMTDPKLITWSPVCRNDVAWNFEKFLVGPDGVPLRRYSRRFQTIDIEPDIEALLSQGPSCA
Compound,Potency [1],Potency [2],Potency [3],Potency [4],Potency [5],outcome [3],"activity change, negative = thiol reactive [4]","activity, negative = inhibition [5]"
COC(=O)[C@H](CC1C=NC=N1)NCC12CC3CC(CC(C3)C1)C2 (stereo not given in full),inactive,inactive,inactive,inactive,inactive,,,
C=C1CCC(OC(C)=O)C2(C)CC3(O)OC(=O)C(C)=C3CC12 (stereo not given),inactive,inactive,inactive,inactive,inactive,,,
CCCC1=CC2=C(CO1)C(=O)C(C)(OC(=O)c1c(C)cc(OC)cc1O)C(O)C2 (stereo not given),inactive,inactive,inactive,inactive,inactive,,,
CO[C@@H]1COCC[C@@H]1N[C@@H]1CC[C@@](C(=O)N2CCc3ncc(C(F)(F)F)cc3C2)(C(C)C)C1,inactive,inactive,inactive,inactive,inactive,,,
C=C1CCC[C@]2(C)C[C@]3(O)OC(=O)C(C)=C3C[C@@H]12,inactive,inactive,inactive,inactive,inactive,,,
C=CC1(C)CC(O)C2(CCC3C(C)(C(=O)O)CCCC3(C)C2=O)C1 (stereo not given),inactive,inactive,inactive,inactive,inactive,,,
CO/N=C(/C(=O)N[C@@H]1C(=O)N2C(C(=O)O)=C(CSC(=O)c3ccco3)CS[C@H]12)c1csc(N)n1,8.06 µM (active) and 7.18 µM (active),7.08 µM (active),inactive,inactive,inactive,,,
COc1cc(/C=C/C(=O)OC2CC(C)=C(C(=O)O)/C2=C/CO[C@@H]2O[C@H](CO)[C@@H](O)[C@H](O)[C@H]2O)ccc1O (stereo not given in full),inactive,inactive,inactive,4.12 µM (active),inactive,,,
CN1CC[C@@H](NC(=O)Nc2ccc(C#N)cc2)C[C@@H]1c1nc2ccccc2[nH]1,inactive,inactive,inactive,inactive,inactive,,,
Cn1ccnc1CCOC(c1cc2nccc(C(=O)O)c2[nH]1)c1ccccc1Cl (stereo not given),inactive,inactive,inactive,inactive,inactive,,,
CC[C@H](C)[C@@H]1NC(=O)[C@H](Cc2ccc(OC)cc2)NC(=O)CCCSC[C@@H](C(=O)N2CCC[C@H]2C(=O)N[C@@H](CC(C)C)C(=O)NCC(N)=O)NC(=O)[C@H](CC(N)=O)NC(=O)[C@H](CCC(N)=O)NC1=O (Y(Me)IQNCPLG-NH2; linker N-5 via X6),inactive,inactive,inactive,inactive,inactive,,,
COCCCNCC1COc2ccccc2O1 (stereo not given),inactive,inactive,inactive,inactive,inactive,,,
O=C(c1ccc(F)cc1)C1CCN(CCn2c(=O)nc3n(c2=O)CCCC3)CC1,inactive,inactive,inactive,inactive,inactive,,,
CC1=C2CC3OC3(C)CCC3OC3(C)CC2OC1=O (stereo not given),inactive,inactive,inactive,inactive,inactive,,,
N#CCc1ccc(O)cc1O[C@@H]1O[C@H](CO)[C@@H](O)[C@H](O)[C@H]1O,inactive,inactive,inactive,13.1 µM (active),inactive,,,
C[C@@H]1O[C@@H](O[C@H]2[C@H](O[C@H]3[C@H](O[C@H]4CC[C@@]5(CO)C(CC[C@]6(C)C5CC=C5C7CC(C)(C)C[C@@H](O)[C@]7(C)CC[C@]56C)C4(C)C)O[C@H](C(=O)O)[C@@H](O)[C@@H]3O)OC[C@@H](O)[C@@H]2O)[C@H](O)[C@H](O)[C@H]1O (stereo not given in full),inactive,inactive,,,,inactive [at 11.6 µM],150% [at 11.5 µM],-0.0839% [at 11.6 µM]
O=S(=O)(Nc1ccc(C(O)(C(F)(F)F)C(F)(F)F)cc1)c1cccs1,inactive,inactive,inactive,inactive,inactive,,,
Cc1onc(-c2ccccc2)c1C(=O)N[C@@H]1C(=O)N2[C@@H]1SC(C)(C)[C@@H]2C(=O)O,inactive,inactive,inactive,inactive,inactive,,,
CC1(C)OC(=O)C(OCC2CC2)=C1c1ccc(S(C)(=O)=O)cc1,inactive,inactive,inactive,inactive,inactive,,,
CC1(CO)CC2C(O)C(=O)C3(CO)CC3(C)C2C1 (stereo not given),inactive,inactive,inactive,inactive,inactive,,,
CC(=O)N1c2ccccc2C2(O)CC3C(=O)NC(CC(C)C)C(=O)N3C12 (stereo not given),inactive,inactive,inactive,inactive,inactive,,,
CC(C)C1=CCC(C)(O)C(OC2OC(CO)C(O)C(O)C2O)C1 (stereo not given),inactive,inactive,inactive,2.33 µM (active),inactive,,,

# Reference: PubChem BioAssay (NCATS)
